Test results: PubChem BioAssay (NCI)
Where “and” joins values, the source holds several entries; their conditions need not be identical. Identical values can stand only once. Compounds without any hit were thinned out: in the full panel of roughly 83,000, 20% have a hit.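 Cell lines were cultured in 96-well plates, exposed to a single compound concentration, and assessed for percent growth 48 hours later.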 Calls of active or inactive are those of the source. Rule for the calls: active = growth percent below 10; inactive = the rest.

Key:
Assay in all cases: NCI-60 one-dose screen, 48 h (100 = growth as untreated, 0 = no growth, -100 = all killed)
Settings in all cases: 10 µM unless noted
[1] = tested on: MCF7 breast
[2] = tested on: T-47D breast
[3] = tested on: BT-549 breast
[4] = tested on: HCT-116 colon
[5] = tested on: HCC-2998 colon
[6] = tested on: KM12 colon
[7] = tested on: MDA-MB-435 melanoma
[8] = tested on: SW-620 colon

With COc1ccc2c(C)cc(N/N=C/c3ccc(C)s3)nc2c1 the growth [1] was -55.5% [100 µM] (active) and -100% [100 µM] (active).
In the case of O=C1C2=C(C(=O)c3ccccc31)C(O)(S(=O)(=O)O)C(O)(S(=O)(=O)O)C1N=CC=CC21 (configuration not stated), the growth [2] was 39% (inactive) and -21.9% (active), the growth [3] was 39.6% (inactive) and 24.6% (inactive) and the growth [1] was 29.1% (inactive) and 24.9% (inactive). The growth [4] was 23.1% (inactive) and 8.66% (active), the growth [5] was 44.6% (inactive) and 28.3% (inactive) and the growth [6] was 41.6% (inactive) and 32.6% (inactive).
CCCCCCCCCCCCCCCc1cc(O)ccc1N was tested, and the growth [2] was -5.74% (active) and -86.4% (active), the growth [3] was -36.3% (active) and 12.7% (inactive) and the growth [1] was 72.2% (inactive) and 35.3% (inactive). The growth [4] was 94.4% (inactive) and 91.4% (inactive), the growth [5] was 96.4% (inactive) and 101% (inactive) and the growth [6] was 64.2% (inactive) and 72% (inactive).
For Cc1cc(-c2ccc(NS(=O)(=O)c3ccccc3)c(C)c2)ccc1NS(=O)(=O)c1ccccc1, the growth [2] was 78.7% (inactive) and 105% (inactive), the growth [3] was 79.7% (inactive) and the growth [1] was 60.4% (inactive) and 82.9% (inactive). The growth [4] was 70.7% (inactive) and 101% (inactive), the growth [5] was 100% (inactive) and 110% (inactive) and the growth [6] was 72.3% (inactive) and 90.1% (inactive).
For C[C@@H]1CC[C@H]2C(C)(C)[C@H]3C[C@@]12CC[C@@]3(C)O, the growth [1] was 93.1% [100 µM] (inactive) and -100% [100 µM] (active).
With CNC(=O)c1cccnc1 the growth [3] was 101% (inactive), the growth [7] was 105% (inactive) and the growth [1] was 105% (inactive). For the same compound, the growth [4] was 103% (inactive), the growth [5] was 110% (inactive) and the growth [6] was 110% (inactive).
With CCN(CC)C(=S)SSC(=S)N(CC)CC the growth [2] was 79.4% (inactive) and 87.3% (inactive), the growth [3] was 90.6% (inactive) and 90.3% (inactive) and the growth [1] was 71.4% (inactive) and 95.9% (inactive). The growth [4] was 58.6% (inactive) and 93.8% (inactive), the growth [5] was 91.9% (inactive) and 102% (inactive) and the growth [6] was 88.8% (inactive) and 97.5% (inactive).
With Cc1ccc(OCC2OC(n3cnc4c(Cl)nc(Cl)nc43)CC2Oc2ccc(C)cc2)cc1 (configuration not stated) the growth [1] was -91.5% [100 µM] (active) and -93.1% [100 µM] (active).
Nc1ncnc2c1ncn2C1CC(O)C(CO)O1 (configuration not stated) was tested, and the growth [2] was 112% (inactive) and 99.1% (inactive), the growth [1] was 96.1% (inactive) and 97.1% (inactive) and the growth [4] was 103% (inactive) and 100% (inactive). The growth [5] was -17.3% (active) and 119% (inactive) and the growth [6] was 114% (inactive) and 107% (inactive).
With CC(C)=CCc1c(OC(=O)c2c(C)cc(O)cc2O)cc(CO)c(CO)c1O the growth [1] was -58.6% [100 µM] (active) and -100% [100 µM] (active).
With CNC(=S)c1nnsc1N the growth [1] was 19% [100 µM] (inactive) and 0.417% [100 µM] (active).
With NC(N)=Nc1ccc(CC(N)C(=O)O)cc1 (configuration not stated) the growth [1] was 93.7% [12.5 µM] (inactive) and 76.9% [12.5 µM] (inactive).
C/C(O)=C/c1nc2sc(C)c(C)c2c(=O)s1 was tested, and the growth [1] was 10.6% [100 µM] (inactive) and 6.54% [100 µM] (active).
In the case of O=C1c2c(O)cc(O)cc2OC(c2ccc(O)c(O)c2)C1O (configuration not stated), the growth [2] was 103% (inactive), the growth [7] was 111% (inactive) and the growth [8] was 104% (inactive). For the same compound, the growth [1] was 102% (inactive) and the growth [6] was 114% (inactive).
With O=C(N/N=C/c1ccccc1)N/N=C/c1ccccc1 the growth [2] was 114% (inactive) and 106% (inactive), the growth [7] was 104% (inactive) and 98.6% (inactive) and the growth [8] was 106% (inactive) and 96% (inactive). The growth [1] was 99.1% (inactive) and 102% (inactive), the growth [4] was 107% (inactive) and the growth [5] was 101% (inactive) and 96.3% (inactive). The growth [6] was 99.8% (inactive) and 102% (inactive).
For O=C(O)c1cc(C(=O)O)cc([N+](=O)[O-])c1, the growth [3] was 102% (inactive), the growth [8] was 107% (inactive) and the growth [1] was 104% (inactive). The growth [4] was 101% (inactive), the growth [5] was 110% (inactive) and the growth [6] was 109% (inactive).
For CC(C)/C(Cl)=N/OC(=O)Nc1cccc(C(F)(F)F)c1, the growth [1] was -79.5% [100 µM] (active) and -84.4% [100 µM] (active).
In the case of c1ccc(N(c2ccccc2)c2ccccc2)cc1, the growth [3] was 106% (inactive), the growth [7] was 104% (inactive) and the growth [8] was 103% (inactive). For the same compound, the growth [1] was 117% (inactive), the growth [4] was 99.6% (inactive) and the growth [5] was 111% (inactive). For the same compound, the growth [6] was 105% (inactive).
For CCCCCCCCCCCCOc1ccccc1C=O, the growth [2] was 100% (inactive), the growth [8] was 101% (inactive) and the growth [1] was 81.7% (inactive). For the same compound, the growth [4] was 103% (inactive), the growth [5] was 90.2% (inactive) and the growth [6] was 102% (inactive).
In the case of Clc1ccc(C2C3COc4ccccc4C3=NN2c2ccccc2)cc1 (configuration not stated), the growth [1] was 12.9% [100 µM] (inactive) and -27.8% [100 µM] (active).
For O=C1CC(c2ccccc2)NCCCCN2CC(CN1)C(C(O)c1ccccc1)C2=O (configuration not stated), the growth [1] was 97.3% [100 µM] (inactive) and 76% [100 µM] (inactive).
N/N=C(\C(=O)Nc1ccc([N+](=O)[O-])cc1)C(C1=Nc2cc([N+](=O)[O-])ccc2NC1)[N+](=O)[O-] (configuration not stated) was tested, and the growth [1] was 45.9% [100 µM] (inactive) and 33.8% [100 µM] (inactive).
In the case of CC(C)O/N=C/c1cc(NC(=S)OC(C)C)ccc1Cl, the growth [1] was -77.4% [100 µM] (active) and 3.65% [100 µM] (active).
In the case of CC(=O)C(/C=N/C(N)=O)=C(/C)O, the growth [3] was 101% (inactive), the growth [7] was 103% (inactive) and the growth [8] was 105% (inactive). The growth [1] was 106% (inactive), the growth [4] was 105% (inactive) and the growth [5] was 106% (inactive). For the same compound, the growth [6] was 111% (inactive).
In the case of O[C@H](c1cc(C(F)(F)F)nc2c(C(F)(F)F)cccc12)[C@@H]1CCCCN1, the growth [2] was 43.6% (inactive) and 64% (inactive), the growth [3] was 65.1% (inactive) and 74.8% (inactive) and the growth [1] was 21.3% (inactive) and 13.3% (inactive). The growth [4] was 44.1% (inactive) and 45.2% (inactive), the growth [5] was 74.5% (inactive) and 54.9% (inactive) and the growth [6] was 50.7% (inactive) and 43.8% (inactive).
CCC(=O)C(CC)c1cccc(OC)c1 (configuration not stated) was tested, and the growth [3] was 105% (inactive), the growth [7] was 101% (inactive) and the growth [8] was 105% (inactive). For the same compound, the growth [1] was 104% (inactive), the growth [4] was 104% (inactive) and the growth [5] was 112% (inactive). The growth [6] was 111% (inactive).
With C[C@@H]1C[C@@H]2OC(=O)[C@]3(C)[C@H]2[C@@H](OC3(C)O)[C@]2(C)C(=O)C=C[C@@H]12 (some centres not stated) the growth [1] was -67.1% [100 µM] (active) and -81.7% [100 µM] (active).
O=C=NC(c1ccccc1)(c1ccccc1)c1ccccc1 was tested, and the growth [3] was 103% (inactive), the growth [8] was 107% (inactive) and the growth [1] was 102% (inactive). The growth [4] was 93.5% (inactive), the growth [5] was 111% (inactive) and the growth [6] was 103% (inactive).
In the case of CC(C)C1OC(N)=C(C#N)C1(C#N)C#N (configuration not stated), the growth [1] was 12.9% [100 µM] (inactive) and 2.2% [100 µM] (active).
COc1cc2c(cc1-c1coc3cc(O)ccc3c1=O)OCO2 was tested, and the growth [1] was 67.5% [100 µM] (inactive) and 58.5% [100 µM] (inactive).
S=C1SCN(Cc2ccccc2)CN1Cc1ccccc1 was tested, and the growth [2] was 41.4% (inactive), the growth [3] was 93.6% (inactive) and the growth [8] was 32.9% (inactive). For the same compound, the growth [1] was 17.8% (inactive), the growth [4] was 7.28% (active) and the growth [6] was 5.8% (active).
COc1cc(Nc2nc3ccccc3nc2NS(=O)(=O)c2ccc(NC(=O)c3ccc(C)c(OC)c3)cc2)cc(OC)c1 was tested, and the growth [2] was 35.9% (inactive) and -31.1% (active), the growth [3] was 39.6% (inactive) and -6.94% (active) and the growth [1] was 36.6% (inactive) and 5.28% (active). The growth [4] was 69.9% (inactive) and 18.2% (inactive), the growth [5] was 68.5% (inactive) and the growth [6] was 54% (inactive) and 13.9% (inactive).
For COc1ccc2cc1Oc1ccc(cc1)C[C@@H]1c3cc(c(OC)cc3CCN1C)Oc1c(OC)c(OC)cc3c1[C@H](C2)N(C)CC3, the growth [1] was 35.9% [100 µM] (inactive) and -90.5% [100 µM] (active).
C=C1C(=O)O[C@@H]2C[C@@]3(C)CC(=O)C=C(C)[C@@H]3C[C@H]12 was tested, and the growth [1] was -74.2% [100 µM] (active) and -78.3% [100 µM] (active).
For COc1ccc(C)cc1NC(=S)C#N, the growth [1] was 77.9% [100 µM] (inactive) and 4.98% [100 µM] (active).
